NOD2-RIPK2 inh – blocks binding of human NOD2 to RIPK2; inhibition, % at 4.98 µM; 360,000 compounds, 0.38% hits; AID 624267; CHO BLA complementation NOD2-RIPK2, CCF4 ratio; in the data active = inhibition above about 21%
IDE cell activ – activators of human insulin-degrading enzyme in cells | AID 493087 | 340,000 compounds, 0.073% hits | activation, % at 5.96 µM | P14735 | HEK cells, FAbeta-B cleavage, fluorescence polarization; 0% vehicle, 100% cell-free pure enzyme wells;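 active = activation above the mean of all tested compounds plus 3 SD, set per screening campaign, cut at about 17% in these data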
TLR9-MyD88 block – inhibitors of human TLR9-MyD88 binding; CHO BLA complementation TLR9-MyD88, CCF4 FRET ratio; 340,000 compounds, 0.21% hits; inhibition, % at 4.98 µM;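 active = inhibition above the mean over all tested compounds plus 3 SD, cut at about 21% in these data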
TLR4-MyD88 BLA – TLR4-MyD88 interaction inhibition in cells; O00206+Q99836; 200,000 compounds, 0.18% hits; HeLa CL3-4 TLR4/MyD88 BLA complementation, FRET ratio; inhibition, % at 8.4 µM; in the data active = inhibition above about 25%
IDE inh – cellular human IDE inhibition; P14735; HEK cells, FAbetaB cleavage, fluorescence polarization; inhibition, % at 5.59 µM; 320,000 compounds, 0.41% hits; AID 434962;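 active = percent inhibition above the average of all tested compounds plus 3 SD, set per screening campaign, cut at about 16% in these data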;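 also: IDE supplied by intact live HEK cells; FP after avidin binding of uncleaved biotin substrate so inhibition keeps polarization high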
IDE cell inh cf – cellular human IDE inhibition, confirmation. inhibition, % at 5.59 µM. shares compounds with IDE inh. 1,200 compounds, 51% hits. HEK cells, FAbetaB cleavage, fluorescence polarization;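 active = mean inhibition across triplicate wells above the cutoff set by the earlier primary insulin-degrading enzyme screen, cut at about 16% in these data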
HEK cytotox – kills HEK cells in IDE inhibitor counter-screen | 1,200 compounds, 28% hits | shares compounds with IDE inh | inhibition, % at 5.59 µM | HEK293 cytotoxicity, ATP luminescence; in the data active = inhibition above about 22%
Numbers stand for hits; 0 = inactive; - = no result shown. In the library only some 0.87% were active in any assay of this set; here they are far more common.

SMILES | NOD2-RIPK2 inh | IDE cell activ | TLR9-MyD88 block | TLR4-MyD88 BLA | IDE inh | IDE cell inh cf | HEK cytotox
COc1ccc2c(c1OC)c(=O)n1c3ccc(OC(C)C(=O)NCCN4CCOCC4)cc3c3ccnc2c31 (configuration not stated) | 0 | 0 | 0 | - | 0 | - | -
COc1ccccc1NC(=O)c1ccc(NC(=O)COC(=O)C2CC2C)cc1 (configuration not stated) | 0 | 0 | 0 | 0 | 19.2 | 0 | 0
CCCOc1ccc(/C=C2\SC(=S)N(CC3CCCO3)C2=O)cc1 (configuration not stated) | 0 | 0 | 0 | 0 | 0 | - | -
CN(C)S(=O)(=O)N1CCN(CC(O)COc2ccc3cc(Br)ccc3c2)CC1 (configuration not stated) | 0 | 0 | 0 | 0 | 0 | - | -
CC(=O)N1CCN(c2ccc(NC(=O)c3ccc(Br)o3)cc2Cl)CC1 | 0 | 0 | 0 | 0 | 0 | - | -
Cc1nn(-c2ccc([N+](=O)[O-])cc2)c2c1C(c1cccc(Br)c1)N1C(=N2)C(=O)Nc2ccccc21 (configuration not stated) | 0 | 0 | 0 | 0 | 0 | - | -
CCOC(=O)N1CCN(CC(O)COc2ccc(-c3ccccc3)cc2)CC1 (configuration not stated) | 0 | 0 | 0 | - | 17 | 0 | 0
CC(C)(C)NC(=O)NC(=O)CN1CCN(c2cccc(Cl)c2)CC1 | 0 | 0 | 0 | - | 41 | 22 | 0
COc1ccc(C2CC(c3cccs3)=NN2C(=O)CSc2nc(=O)n3ccccc3n2)cc1 (configuration not stated) | 0 | 0 | 0 | - | 16.8 | 0 | 0
Cc1nnc(-c2ccccc2)c(=O)n1/N=C/c1c(O)ccc2ccccc12 | 0 | 0 | 0 | 0 | 54 | 40 | 57
Cn1nccc1C(=O)N/N=C/c1c(O)ccc2ccccc12 | 0 | 0 | 0 | - | 16.2 | 22.4 | 110.9
CCCCn1c(Nc2ccccc2)nc2ccccc21 | 0 | 0 | 0 | 0 | 0 | - | -
N#Cc1cc(C(=O)c2ccccc2O)cn(-c2nccs2)c1=O | 0 | 0 | 0 | 0 | 39 | 61 | 0
Cc1noc(C(=O)Nc2cccc(O)c2)c1Cl | 0 | 0 | 0 | - | 0 | - | -
Cc1occc1C(=O)N/N=C/c1c(O)ccc2ccccc12 | 0 | 0 | 0 | - | 0 | - | -
O=S(=O)(NC1=NCCC1)c1cccc(NC(=S)NCCc2ccccc2)c1 | 0 | 0 | 0 | 0 | 22.5 | 0 | 0
CC1(C)CC2CC(C)(CN2C(=S)Nc2ccccc2F)C1 (configuration not stated) | 0 | 0 | 0 | 0 | 0 | - | -
Oc1cccc2ccc(Nc3ccccn3)nc12 | 0 | 0 | 0 | 0 | 24.9 | 0 | 44.7
CCCCOCCCNc1ncnc2c1[nH]c1ccccc12 | 0 | 0 | 0 | 0 | 24.7 | 0 | 72.8
CCCCN(CCCC)C(=O)CSc1nnc(-c2cc(OC)c(OC)c(OC)c2)o1 | 0 | 0 | 0 | 0 | 0 | - | -
CCCCN1CCCC1CNC(=O)c1cc(C#N)c2ccccc2c1OC (configuration not stated) | - | - | - | - | 0 | - | -
Cc1ccc(-c2ccccc2NC(=O)CS(=O)CC(=O)Nc2ccc(C)c(Cl)c2)o1 (configuration not stated) | 0 | 0 | 0 | - | 26 | 0 | 0
CCN(CC)c1ccc(/C=C2\C(=N)N3N=C(CC(=O)N4CCOCC4)SC3=NC2=O)cc1 | 0 | 0 | 0 | - | 20 | 36 | 0
CCCCN(C)CC(O)Cn1cc(/C=C/C(=O)c2ccc(OCC)cc2)c2ccccc21 (configuration not stated) | - | - | - | - | 0 | - | -
CN(C)c1ccc2c(c1)OC(N)=C(C#N)C2c1cccc(F)c1 (configuration not stated) | 0 | 0 | 0 | 0 | 28 | 16 | 72
SMILES | NOD2-RIPK2 inh | IDE cell activ | TLR9-MyD88 block | TLR4-MyD88 BLA | IDE inh | IDE cell inh cf | HEK cytotox
COC(=O)c1ccc(/C=C(\C#N)c2nc3ccccc3s2)cc1 | 0 | 0 | 0 | 0 | 32 | 0 | 0
C=CCn1c(COc2cccc(C)c2C)nnc1SCC(=O)N1CCN(c2ccccc2)CC1 | 0 | 0 | 0 | 0 | 27 | 0 | 38
CCOC(=O)c1c(C)[nH]c(C(=O)Cn2nnc(-c3ccccc3)n2)c1C | 0 | 0 | 0 | 0 | 0 | - | -
Cc1ccc(C(=O)C(OC(=O)CNC(=O)c2ccc(Cl)cc2)c2ccccc2)cc1 (configuration not stated) | 0 | 0 | 0 | 0 | 17.4 | 0 | 0
NNc1nc2c(-c3ccc(Cl)cc3)nnn2c2ccccc12 | 0 | 0 | 0 | 0 | 0 | - | -
O=c1c2[nH]c3ccc(Br)cc3c2ncn1CCCn1ccnc1 | 0 | 0 | 0 | 0 | 21 | 0 | 0
CCOCCCNC(=O)/C(C#N)=C/c1ccc(-c2ccc(S(=O)(=O)N3CCOCC3)cc2)o1 | 0 | 0 | 0 | 0 | 0 | - | -
CCC(NC(=O)CNC(=O)c1ccc2c(c1)OCO2)c1ccc(Br)cc1 (configuration not stated) | 0 | 0 | 0 | - | - | - | -
O=C(CN1C(=O)CCS(=O)(=O)c2ccccc21)Nc1ccccc1F | 0 | 0 | 0 | - | 0 | - | -
Oc1ccc(Br)cc1C=Nc1ccc2c3c(cccc13)CC2 | 0 | 0 | 0 | 0 | 22 | 0 | 0
CCOC(=O)c1c(C)[nH]c(C(=O)Cn2nnc(-c3ccccc3Cl)n2)c1C | 0 | 0 | 0 | 0 | 18.8 | 0 | 0
COc1ccc(-c2ccc(C(=O)NCc3ccncc3)c3occc23)c(C)c1 | 0 | - | - | - | - | - | -
Cc1[nH]c2ccccc2c1/C=C/c1cc[n+](C)cc1 | 0 | 0 | 0 | 0 | - | - | -
CSc1ccc(CN2CCC(CO)(CCOc3ccccc3)CC2)cc1 | 0 | 0 | 0 | - | 0 | - | -
O=C(O)CCCCCCCCCCP(=O)(c1ccccc1)c1ccccc1 | 0 | 0 | 0 | - | 0 | - | -
N#CC1=C(N)Oc2cc(O)ccc2C1c1ccncc1 (configuration not stated) | 0 | 0 | 0 | 0 | 131 | 0 | 0
COc1cc(NC(=O)COC(=O)CCc2nc3ccccc3c(=O)[nH]2)cc(OC)c1 | 0 | 0 | 0 | - | 0 | - | -
CC(=O)Oc1ccc(/C=C2/SC(=S)N(Cc3ccccc3)C2=O)cc1 | 0 | 0 | 0 | - | 16 | 78 | 0
COc1ccc(C(=O)N/C(=C/c2cccs2)C(=O)NN)cc1OC | 0 | 0 | 0 | - | 21.8 | 0 | 0
Cc1c(Cl)cccc1NC(=O)N1CCCN(c2nc(-c3ccccc3)ns2)CC1 | 0 | 0 | 0 | - | 17 | 0 | 51
CCN1C(=O)/C(=C/c2ccc(N3CCCC3)cc2)NC1=S | 0 | 0 | 0 | 0 | 124 | 158 | 23
CCN1/C(=C/C=C/c2oc3ccc4ccccc4c3[n+]2CC)Oc2ccc3ccccc3c21 | - | - | - | 0 | 82 | 133 | 112
CCc1ccc2oc(C(=O)NCCc3ccc(S(N)(=O)=O)cc3)cc(=O)c2c1 | 0 | 0 | 0 | - | 0 | - | -
CCC(CC)c1nnc(NC(=O)C2CC(=O)N(C3CCCC3)C2)s1 (configuration not stated) | 0 | 0 | 0 | - | 0 | - | -
